CYP2C9 inh – human CYP2C9 inhibition. P11712. CYP2C9 Supersomes, luciferin-H conversion, luminescence. inhibition, % at 5 µM. 20% of 96,000 active;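 active = blocking of liver enzyme CYP2C9 beyond about 50% at 5 µM, limit read from the data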
Target sequence (P11712 whole entry, looked up): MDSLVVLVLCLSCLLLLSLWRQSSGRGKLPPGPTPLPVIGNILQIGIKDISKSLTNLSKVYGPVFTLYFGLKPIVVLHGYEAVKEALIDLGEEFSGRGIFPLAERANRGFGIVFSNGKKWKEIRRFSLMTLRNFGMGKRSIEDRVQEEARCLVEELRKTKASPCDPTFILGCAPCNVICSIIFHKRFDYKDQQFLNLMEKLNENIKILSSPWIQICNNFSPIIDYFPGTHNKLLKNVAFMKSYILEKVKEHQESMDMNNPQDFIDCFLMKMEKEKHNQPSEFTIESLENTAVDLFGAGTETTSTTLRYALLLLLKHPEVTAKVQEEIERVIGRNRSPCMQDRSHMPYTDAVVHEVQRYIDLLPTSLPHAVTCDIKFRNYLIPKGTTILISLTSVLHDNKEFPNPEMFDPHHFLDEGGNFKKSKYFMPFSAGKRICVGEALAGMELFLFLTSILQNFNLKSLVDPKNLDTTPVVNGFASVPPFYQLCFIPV
CYP2C19 inh – blocks human cytochrome P450 2C19; inhibition, % at 5 µM; 21% of 96,000 active; CYP2C19 Supersomes, luciferin-H EGE luminescence, 30 min; P33261;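 active = CYP2C19 inhibition above a set limit at 5 µM in the primary screen, cut at about 50% in these data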;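 also: plate controls were negative control wells for no effect and 2.5 mM tranylcypromine positive control for full effect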
E-sel TNF inh – TNF alpha driven E-selectin expression inhibition; HUVEC TNFa-induced E-selectin immunofluorescence, high content; inhibition, % at 2 µM; 0.71% of 120,000 active;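 active = inhibition above the batch mean plus 3 SD, and confirmed as a hit on visual image review, cut at about 43% in these data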;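 also: 0% = TNF-stimulated DMSO wells and 100% = unstimulated control wells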
cytoskel mod – cytoskeleton assembly modification | 0.18% of 91,000 active | inhibition, % at 2 µM | HUVEC TNFa F-actin phalloidin imaging, high content;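 active = inhibition above the batch mean plus 3 SD and confirmed as a hit by visual image inspection, cut at about 30% in these data, passing the limit was not always enough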
CYP2C19 activ – activators of human cytochrome P450 2C19. recombinant CYP2C19, luciferin-H EGE luminescence; active compounds read high; 0 = fully inhibited enzyme, 1 = untreated enzyme. activation factor at 5 µM. 96,000 tested, under 10 active. AID 1025;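 active = activation factor of at least 2 at 5 µM in the primary screen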;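 also: 0 = wells with 2.5 mM tranylcypromine and 1 = vehicle-only wells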
CYP2C9 activ – CYP2C9 (human) activation; P11712; recombinant CYP2C9, luciferin-H conversion, luminescence; active compounds read high; factor 1 = untreated enzyme, 0 = blocked; activation factor at 5 µM; 1.4% of 96,000 active; AID 1024;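 active = activation factor of 2 or more for CYP2C9 at a 5 µM dose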;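 also: 0 = sulfaphenazole-blocked wells and 1 = vehicle-only wells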
The depositor's hits bear a star; . = no result shown. Only some compounds are listed: those with a hit (about 22% of all), similar ones and a draw of the others.

SMILES | CYP2C9 inh | CYP2C19 inh | E-sel TNF inh | cytoskel mod | CYP2C19 activ | CYP2C9 activ
CCc1ccc(Cn2nnc(C(=O)Nc3ccc(OC)cc3OC)c2N)cc1 | -238 | -8 | -12 | 3 | 1.1 | 3.4*
O=C(Oc1ccc(N(Cc2cccs2)C2=NS(=O)(=O)c3ccccc32)cc1)c1ccco1 | . | . | -21 | -6 | . | .
Cc1cc(C)nc(SCC(=O)Nc2ncc(Cc3ccc(Cl)c(Cl)c3)s2)n1 | . | . | -11 | . | . | .
O=C(NCc1ccc2c(c1)OCO2)C1CCN(Cc2cnn(-c3ccccc3)c2-n2cccc2)CC1 | 51* | 33 | 15 | 11 | 0.7 | 0.5
CC1(C(=O)Nc2cccc(C(F)(F)F)c2)CO1 (stereo not given) | . | . | 7 | . | . | .
CCc1nc2scc(-c3ccccc3)c2c(=O)n1N | 4 | 22 | 0 | -4 | 0.8 | 1
COc1ccc(N(CC(=O)N2c3ccccc3CC2C)S(=O)(=O)c2c(C)noc2C)cc1 (stereo not given) | 92* | 88* | -38 | . | 0.1 | 0.1
COc1cc(C)c(NC(c2ccccc2)c2ccccc2)cc1OC | . | . | 26 | . | . | .
COc1ccc(Br)cc1C(=O)Nc1ccc(N2CCN(S(C)(=O)=O)CC2)cc1 | -97 | 16 | 2 | 6 | 0.8 | 2*
CCSc1nc(N2CCCCC2)c2c(c1C#N)CCCC2 | 93* | 69* | -11 | 15 | 0.3 | 0.1
Cc1cc(C)nc(NC(=O)CSc2nc3cc(Cl)ccc3s2)n1 | -167 | -1 | -30 | 8 | 1 | 2.7*
CCCc1nnc(SCC(=O)N2CCCCC2C)n1CC (stereo not given) | -5 | -1 | -3 | -1 | 1 | 1
C=CCOc1c(CNc2ncn[nH]2)cccc1OCC | . | . | 10 | 4 | . | .
OC1(c2cccc(C(F)(F)F)c2)CCN(Cc2nnnn2Cc2ccccc2)CC1 | . | . | -36 | . | . | .
COc1ccc(Br)cc1C(=O)O | -11 | -18 | 97* | . | 1.2 | 1.1
Cc1ccc(S(=O)(=O)N2c3ccc(S(N)(=O)=O)cc3CC2C)cc1 (stereo not given) | . | . | -1 | . | . | .
CCOC(=O)C(NC(=O)c1ccccc1)=C1CCCCC1 | 30 | 14 | . | -8 | 0.9 | 0.7
Cc1nc2ccc(C(=O)OCc3ccccc3Br)cc2nc1C | -32 | 16 | . | -43 | 0.8 | 1.3
CCOC(=O)CNC(=O)CSc1nc(N(C)C)nc(N2CCOCC2)n1 | 22 | 84* | -4 | 1 | 0.2 | 0.8
COCCCNC(=O)Cn1nnc(-c2ccccc2NC(=O)c2ccccc2F)n1 | 88* | 57* | . | 26 | 0.4 | 0.1
CCOc1ccc(CNC(=O)CCn2c(=O)oc3ccccc32)cc1OC | 8 | 27 | 2 | -9 | 0.7 | 0.9
CN(C)P(=NC(=O)COc1ccc(Cl)cc1Cl)(N(C)C)N(C)C | 3 | 92* | . | -4 | 0.1 | 1
NC(=O)c1ccccc1NS(=O)(=O)c1ccccc1 | -133 | 25 | 12 | 0 | 0.7 | 2.3*
Cc1cccc(-c2c3c(=O)n(C)c(=O)n(C)c3cn2C(C)C)c1 | 57* | 22 | 1 | 12 | 0.8 | 0.4
COCCCNC(=O)c1oc2ccc(S(=O)(=O)N(C)C3CCCCC3)cc2c1C | 76* | 24 | . | -9 | 0.8 | 0.2
SMILES | CYP2C9 inh | CYP2C19 inh | E-sel TNF inh | cytoskel mod | CYP2C19 activ | CYP2C9 activ
COc1ccc(CCNC2CC(=O)N(CCc3ccccc3)C2=O)cc1OC (stereo not given) | 16 | 60* | . | -11 | 0.4 | 0.8
COc1ccc(-c2csc(N(Cc3ccccc3)C(=O)COc3ccc(Cl)cc3)n2)cc1 | -7 | -15 | 34 | 24 | 1.1 | 1.1
CC(=O)N1c2ccc3ccccc3c2C(C)CC12CCCCC2 (stereo not given) | 94* | 98* | -20 | -2 | 0 | 0.1
O=C(Nc1ccc2c(c1)OCO2)C1CCCN1C(=O)OCc1ccccc1 (stereo not given) | 81* | 99* | 14 | . | 0 | 0.2
O=C(O)CCc1nnc2n(Cc3ccc(F)cc3)c(=O)c3ccccc3n12 | -1 | -2 | . | -14 | 1 | 1
CC1CN(c2nc3ccccc3nc2C(C#N)C(=O)OC2CCCCC2)CC(C)O1 (stereo not given) | 39 | 18 | -8 | 6 | 0.8 | 0.6

Compound activity from PubChem BioAssay.
